Source: paper PMC7862700, “An all-to-all approach to the identification of sequence-specific readers for epigenetic DNA modifications on cytosine”

How the values were obtained:
Assay in all cases: DAPPL (digital affinity profiling via proximity ligation, sequencing); 10 mM Tris-HCl pH 7.5, 50 mM NaCl, 1 mM DTT, 4% glycerol, room temperature, 30 min; GST-TFs on glutathione beads, 16-mer random dsDNA library, 0.1% formaldehyde crosslink after washing; high values mean tight binding
FLI1 = molecular target: T1, FLI1 (Homo sapiens, UniProt Q01543 1-452); conditions: protein: recombinant; tags: N-terminal GST; dsDNA, one strand shown
T1 sequence: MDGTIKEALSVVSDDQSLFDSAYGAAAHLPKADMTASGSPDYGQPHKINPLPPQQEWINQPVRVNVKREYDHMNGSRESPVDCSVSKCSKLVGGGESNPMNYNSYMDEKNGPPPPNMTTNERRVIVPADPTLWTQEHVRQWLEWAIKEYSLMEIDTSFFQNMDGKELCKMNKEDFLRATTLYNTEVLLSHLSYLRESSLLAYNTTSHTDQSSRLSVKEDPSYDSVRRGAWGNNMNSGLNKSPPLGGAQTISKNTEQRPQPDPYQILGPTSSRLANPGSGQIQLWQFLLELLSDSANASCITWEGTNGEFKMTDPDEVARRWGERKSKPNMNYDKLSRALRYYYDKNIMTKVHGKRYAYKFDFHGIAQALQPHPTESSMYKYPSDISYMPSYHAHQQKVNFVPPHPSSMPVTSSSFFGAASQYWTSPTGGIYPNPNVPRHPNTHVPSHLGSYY
Method in brief: (§1)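 A tag-only sample was pooled with DNA-barcoded human transcription factors that had been expressed in yeast as GST fusions and captured on glutathione beads. The pools were incubated for 30 min at room temperature with 200 nmole of a random double-stranded 16-mer DNA library in Tris/NaCl/DTT/glycerol buffer, then washed, crosslinked with 0.1% formaldehyde, proximity-ligated (BsaI/T4 ligase, 1 h, 37 °C), PCR-amplified and sequenced on an Illumina NextSeq500. Binding signal is each hexamer's read frequency for a factor divided by its frequency for the tag-only sample.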

ELK1 = molecular target: T2, ELK1 (Homo sapiens, UniProt P19419 1-428); conditions: protein: recombinant; tags: N-terminal GST; dsDNA, one strand shown
T2 sequence: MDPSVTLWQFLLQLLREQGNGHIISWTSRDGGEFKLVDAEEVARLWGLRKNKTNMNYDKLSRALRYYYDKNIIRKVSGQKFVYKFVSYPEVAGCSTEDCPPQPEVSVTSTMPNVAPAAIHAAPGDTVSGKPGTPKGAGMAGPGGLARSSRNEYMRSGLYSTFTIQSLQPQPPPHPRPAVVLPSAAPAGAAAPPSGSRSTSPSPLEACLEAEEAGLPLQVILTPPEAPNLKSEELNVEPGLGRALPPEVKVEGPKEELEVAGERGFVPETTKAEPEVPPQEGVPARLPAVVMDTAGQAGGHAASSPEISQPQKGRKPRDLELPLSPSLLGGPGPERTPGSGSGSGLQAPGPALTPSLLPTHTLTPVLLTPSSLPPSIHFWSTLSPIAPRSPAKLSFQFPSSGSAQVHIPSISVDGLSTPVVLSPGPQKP
Method in brief: as §1

GABPA = molecular target: T3, GABPA (Homo sapiens, UniProt Q06546 1-454); conditions: protein: recombinant; tags: N-terminal GST; dsDNA, one strand shown
T3 sequence: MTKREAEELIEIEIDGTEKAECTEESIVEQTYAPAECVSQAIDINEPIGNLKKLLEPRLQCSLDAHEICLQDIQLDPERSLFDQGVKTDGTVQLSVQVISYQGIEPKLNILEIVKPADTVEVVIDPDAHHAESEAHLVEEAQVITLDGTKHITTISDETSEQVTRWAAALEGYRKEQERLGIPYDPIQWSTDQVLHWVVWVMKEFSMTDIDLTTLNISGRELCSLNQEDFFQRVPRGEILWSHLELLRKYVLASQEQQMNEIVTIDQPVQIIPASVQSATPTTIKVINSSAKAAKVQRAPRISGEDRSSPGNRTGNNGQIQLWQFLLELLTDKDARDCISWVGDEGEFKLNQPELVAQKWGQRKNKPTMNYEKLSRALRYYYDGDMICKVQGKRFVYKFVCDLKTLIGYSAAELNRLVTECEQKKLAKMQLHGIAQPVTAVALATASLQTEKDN
Method in brief: as §1

ERG = molecular target: T4, ERG (Homo sapiens, UniProt P11308 1-479); conditions: protein: recombinant; tags: N-terminal GST; dsDNA, one strand shown
T4 sequence: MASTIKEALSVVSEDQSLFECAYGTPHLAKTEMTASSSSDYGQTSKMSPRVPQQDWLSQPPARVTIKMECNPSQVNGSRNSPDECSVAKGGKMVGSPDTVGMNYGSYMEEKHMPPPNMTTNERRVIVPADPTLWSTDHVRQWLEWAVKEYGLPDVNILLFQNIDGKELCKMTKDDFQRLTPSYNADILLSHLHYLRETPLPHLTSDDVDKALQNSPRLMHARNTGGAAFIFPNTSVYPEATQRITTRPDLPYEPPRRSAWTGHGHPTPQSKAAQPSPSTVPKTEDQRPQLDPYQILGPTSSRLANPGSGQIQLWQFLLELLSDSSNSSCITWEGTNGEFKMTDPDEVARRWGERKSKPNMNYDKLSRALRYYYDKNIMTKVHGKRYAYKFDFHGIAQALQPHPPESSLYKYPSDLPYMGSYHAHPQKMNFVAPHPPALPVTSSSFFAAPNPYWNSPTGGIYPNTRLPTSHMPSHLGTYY
Method in brief: as §1

ELF1 = ELF1 (Homo sapiens, UniProt P32519 1-619); conditions: protein: recombinant; tags: N-terminal GST; dsDNA, one strand shown
Sequence of ELF1 (P32519 whole entry): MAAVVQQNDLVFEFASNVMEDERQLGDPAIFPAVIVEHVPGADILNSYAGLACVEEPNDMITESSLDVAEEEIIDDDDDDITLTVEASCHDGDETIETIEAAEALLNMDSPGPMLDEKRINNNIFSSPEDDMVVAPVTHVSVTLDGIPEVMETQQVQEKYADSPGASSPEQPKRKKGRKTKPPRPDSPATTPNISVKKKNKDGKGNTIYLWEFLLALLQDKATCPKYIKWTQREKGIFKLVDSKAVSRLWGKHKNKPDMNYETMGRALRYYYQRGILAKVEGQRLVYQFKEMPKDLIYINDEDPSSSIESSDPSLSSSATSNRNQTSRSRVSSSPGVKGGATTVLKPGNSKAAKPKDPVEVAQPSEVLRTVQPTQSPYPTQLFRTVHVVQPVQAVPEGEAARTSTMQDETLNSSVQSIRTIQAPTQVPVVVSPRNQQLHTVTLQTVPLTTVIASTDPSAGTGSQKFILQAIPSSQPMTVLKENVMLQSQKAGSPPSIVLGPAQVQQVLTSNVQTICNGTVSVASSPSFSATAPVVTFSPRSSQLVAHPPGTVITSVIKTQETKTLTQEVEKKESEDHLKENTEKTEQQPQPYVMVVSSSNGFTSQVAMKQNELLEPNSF
Method in brief: as §1

EHF = molecular target: T5, EHF (Homo sapiens, UniProt Q9NZC4 1-300); conditions: protein: recombinant; tags: N-terminal GST; dsDNA, one strand shown
T5 sequence: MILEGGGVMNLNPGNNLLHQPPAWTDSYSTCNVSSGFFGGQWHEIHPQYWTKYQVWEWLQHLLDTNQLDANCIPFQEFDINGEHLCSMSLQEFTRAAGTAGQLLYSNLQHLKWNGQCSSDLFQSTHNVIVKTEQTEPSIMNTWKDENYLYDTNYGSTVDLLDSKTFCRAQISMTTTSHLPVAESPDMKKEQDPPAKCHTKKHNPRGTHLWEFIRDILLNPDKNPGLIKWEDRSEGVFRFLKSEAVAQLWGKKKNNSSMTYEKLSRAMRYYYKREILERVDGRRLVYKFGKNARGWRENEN
Method in brief: as §1

SPI1 = SPI1 (Homo sapiens, UniProt P17947 1-270); conditions: protein: recombinant; tags: N-terminal GST; dsDNA, one strand shown
Method in brief: as §1

SPIB = SPIB (Homo sapiens, UniProt Q01892 1-262); conditions: protein: recombinant; tags: N-terminal GST; dsDNA, one strand shown
Sequence of SPIB (Q01892 whole entry): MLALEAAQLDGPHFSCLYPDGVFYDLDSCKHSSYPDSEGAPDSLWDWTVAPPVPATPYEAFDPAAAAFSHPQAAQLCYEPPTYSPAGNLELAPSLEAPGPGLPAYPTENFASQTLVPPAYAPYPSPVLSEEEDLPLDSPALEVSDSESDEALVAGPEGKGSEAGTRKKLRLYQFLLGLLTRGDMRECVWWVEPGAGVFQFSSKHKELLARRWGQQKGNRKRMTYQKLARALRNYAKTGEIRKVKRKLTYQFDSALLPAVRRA
Method in brief: as §1

ELK3 = molecular target: T6, ELK3 (Homo sapiens, UniProt P41970 1-407); conditions: protein: recombinant; tags: N-terminal GST; dsDNA, one strand shown
T6 sequence: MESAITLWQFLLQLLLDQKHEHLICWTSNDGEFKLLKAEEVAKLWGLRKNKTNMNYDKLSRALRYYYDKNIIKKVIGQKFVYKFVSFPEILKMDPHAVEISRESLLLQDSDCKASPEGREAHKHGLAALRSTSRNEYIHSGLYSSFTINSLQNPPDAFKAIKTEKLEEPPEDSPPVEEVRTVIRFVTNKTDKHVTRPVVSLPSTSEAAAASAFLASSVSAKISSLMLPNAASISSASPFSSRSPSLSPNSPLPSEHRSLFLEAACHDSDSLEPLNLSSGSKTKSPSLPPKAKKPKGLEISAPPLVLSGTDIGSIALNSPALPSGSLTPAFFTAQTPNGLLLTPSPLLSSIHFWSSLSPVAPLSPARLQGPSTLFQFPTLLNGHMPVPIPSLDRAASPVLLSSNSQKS
Method in brief: as §1

FEV = molecular target: T7, FEV (Homo sapiens, UniProt Q99581 1-238); conditions: protein: recombinant; tags: N-terminal GST; dsDNA, one strand shown
T7 sequence: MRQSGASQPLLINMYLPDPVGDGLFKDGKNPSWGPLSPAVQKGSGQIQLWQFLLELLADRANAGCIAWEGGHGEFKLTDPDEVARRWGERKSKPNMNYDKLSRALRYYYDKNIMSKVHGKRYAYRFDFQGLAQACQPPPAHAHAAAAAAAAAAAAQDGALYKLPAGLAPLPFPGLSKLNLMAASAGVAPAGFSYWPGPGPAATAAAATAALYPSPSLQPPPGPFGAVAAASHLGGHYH
Method in brief: as §1

ETV5 = ETV5 (Homo sapiens, UniProt P41161 1-510); conditions: protein: recombinant; tags: N-terminal GST; dsDNA, one strand shown
Sequence of ETV5 (P41161 whole entry): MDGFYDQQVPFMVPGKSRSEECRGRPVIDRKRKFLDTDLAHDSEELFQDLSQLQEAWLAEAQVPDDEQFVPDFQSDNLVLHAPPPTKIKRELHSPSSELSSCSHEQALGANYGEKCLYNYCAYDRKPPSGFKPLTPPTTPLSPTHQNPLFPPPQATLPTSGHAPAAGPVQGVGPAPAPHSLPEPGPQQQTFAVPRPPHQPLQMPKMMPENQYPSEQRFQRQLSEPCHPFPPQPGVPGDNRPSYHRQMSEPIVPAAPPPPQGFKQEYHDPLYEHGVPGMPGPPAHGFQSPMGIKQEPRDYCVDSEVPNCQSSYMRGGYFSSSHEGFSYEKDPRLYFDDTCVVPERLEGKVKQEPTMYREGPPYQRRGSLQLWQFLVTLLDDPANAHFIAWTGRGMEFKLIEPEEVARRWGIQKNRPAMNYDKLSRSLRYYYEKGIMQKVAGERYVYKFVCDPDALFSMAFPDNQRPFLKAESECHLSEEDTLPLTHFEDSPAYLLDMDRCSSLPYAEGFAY
Method in brief: as §1

HSF1 = HSF1 (Homo sapiens, UniProt Q00613 1-529); conditions: protein: recombinant; tags: N-terminal GST; chain copies: 3; dsDNA, one strand shown
Sequence of HSF1 (Q00613 whole entry): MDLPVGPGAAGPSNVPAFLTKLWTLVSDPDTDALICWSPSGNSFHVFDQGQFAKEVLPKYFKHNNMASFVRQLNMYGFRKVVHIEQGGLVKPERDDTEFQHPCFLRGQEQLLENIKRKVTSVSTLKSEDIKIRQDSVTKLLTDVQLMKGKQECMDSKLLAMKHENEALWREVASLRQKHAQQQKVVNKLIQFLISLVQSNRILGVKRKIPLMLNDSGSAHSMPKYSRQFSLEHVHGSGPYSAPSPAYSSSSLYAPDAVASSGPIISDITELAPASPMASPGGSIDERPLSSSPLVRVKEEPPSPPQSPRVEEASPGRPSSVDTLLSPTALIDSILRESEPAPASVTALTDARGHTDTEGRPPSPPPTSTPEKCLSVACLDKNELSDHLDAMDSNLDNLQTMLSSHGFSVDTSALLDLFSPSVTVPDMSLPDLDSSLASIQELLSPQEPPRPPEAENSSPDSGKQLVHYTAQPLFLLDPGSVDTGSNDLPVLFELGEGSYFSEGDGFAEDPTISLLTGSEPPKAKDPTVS
Method in brief: as §1

SPIC = molecular target: T8, SPIC (Homo sapiens, UniProt Q8N5J4 1-248); conditions: protein: recombinant; tags: N-terminal GST; dsDNA, one strand shown
T8 sequence: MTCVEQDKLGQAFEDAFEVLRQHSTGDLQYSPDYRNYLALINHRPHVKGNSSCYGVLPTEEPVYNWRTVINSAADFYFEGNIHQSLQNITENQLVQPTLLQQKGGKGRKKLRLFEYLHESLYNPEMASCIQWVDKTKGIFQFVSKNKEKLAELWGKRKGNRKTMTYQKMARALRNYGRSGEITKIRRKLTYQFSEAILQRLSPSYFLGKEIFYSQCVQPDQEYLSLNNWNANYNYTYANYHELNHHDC
Method in brief: as §1

ELF4 = ELF4 (Homo sapiens, UniProt Q99607 1-663); conditions: protein: recombinant; tags: N-terminal GST; dsDNA, one strand shown
Sequence of ELF4 (Q99607 whole entry): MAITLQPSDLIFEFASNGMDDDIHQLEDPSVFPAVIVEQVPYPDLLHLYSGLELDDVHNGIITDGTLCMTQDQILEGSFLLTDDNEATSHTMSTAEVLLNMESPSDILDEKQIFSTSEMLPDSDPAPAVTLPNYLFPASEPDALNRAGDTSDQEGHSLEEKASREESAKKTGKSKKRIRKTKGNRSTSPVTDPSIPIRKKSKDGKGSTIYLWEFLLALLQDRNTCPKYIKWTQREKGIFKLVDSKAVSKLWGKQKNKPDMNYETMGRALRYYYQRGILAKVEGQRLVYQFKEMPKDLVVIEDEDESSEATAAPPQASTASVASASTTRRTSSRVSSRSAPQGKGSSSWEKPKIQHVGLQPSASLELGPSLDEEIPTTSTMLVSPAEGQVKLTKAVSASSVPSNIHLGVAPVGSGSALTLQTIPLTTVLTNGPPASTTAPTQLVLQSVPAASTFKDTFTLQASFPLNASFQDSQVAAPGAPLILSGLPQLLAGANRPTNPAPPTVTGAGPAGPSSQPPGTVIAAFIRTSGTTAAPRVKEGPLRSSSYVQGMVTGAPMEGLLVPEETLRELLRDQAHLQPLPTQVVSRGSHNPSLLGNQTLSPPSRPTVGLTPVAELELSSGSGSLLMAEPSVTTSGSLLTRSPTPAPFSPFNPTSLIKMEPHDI
Method in brief: as §1

ELK4 = molecular target: T9, ELK4 (Homo sapiens, UniProt P28324-2 1-405); conditions: protein: recombinant; tags: N-terminal GST; dsDNA, one strand shown
T9 sequence: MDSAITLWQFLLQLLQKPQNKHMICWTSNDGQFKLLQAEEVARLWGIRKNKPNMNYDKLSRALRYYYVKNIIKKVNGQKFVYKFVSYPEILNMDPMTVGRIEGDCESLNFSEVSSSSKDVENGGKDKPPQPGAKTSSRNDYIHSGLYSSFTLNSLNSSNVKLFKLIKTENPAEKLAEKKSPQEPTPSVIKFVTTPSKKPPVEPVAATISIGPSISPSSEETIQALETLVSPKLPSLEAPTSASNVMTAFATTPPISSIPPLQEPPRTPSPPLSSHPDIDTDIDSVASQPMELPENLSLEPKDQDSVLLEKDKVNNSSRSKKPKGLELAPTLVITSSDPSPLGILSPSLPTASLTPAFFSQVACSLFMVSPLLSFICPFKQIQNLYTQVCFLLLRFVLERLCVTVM
Method in brief: as §1

ETV2 = molecular target: T10, ETV2 (Homo sapiens, UniProt O00321 1-342); conditions: protein: recombinant; tags: N-terminal GST; dsDNA, one strand shown
T10 sequence: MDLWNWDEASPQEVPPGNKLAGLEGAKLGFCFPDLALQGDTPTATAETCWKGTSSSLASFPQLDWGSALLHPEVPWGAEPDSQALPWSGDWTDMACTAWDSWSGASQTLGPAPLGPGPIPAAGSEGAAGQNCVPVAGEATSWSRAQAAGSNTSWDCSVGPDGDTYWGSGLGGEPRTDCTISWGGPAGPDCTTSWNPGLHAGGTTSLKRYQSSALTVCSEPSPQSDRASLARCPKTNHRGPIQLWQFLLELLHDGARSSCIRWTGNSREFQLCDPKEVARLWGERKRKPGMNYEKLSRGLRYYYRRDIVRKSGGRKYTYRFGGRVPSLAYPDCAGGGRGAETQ
Method in brief: as §1

ELF3 = molecular target: T11, ELF3 (Homo sapiens, UniProt P78545 1-371); conditions: protein: recombinant; tags: N-terminal GST; dsDNA, one strand shown
T11 sequence: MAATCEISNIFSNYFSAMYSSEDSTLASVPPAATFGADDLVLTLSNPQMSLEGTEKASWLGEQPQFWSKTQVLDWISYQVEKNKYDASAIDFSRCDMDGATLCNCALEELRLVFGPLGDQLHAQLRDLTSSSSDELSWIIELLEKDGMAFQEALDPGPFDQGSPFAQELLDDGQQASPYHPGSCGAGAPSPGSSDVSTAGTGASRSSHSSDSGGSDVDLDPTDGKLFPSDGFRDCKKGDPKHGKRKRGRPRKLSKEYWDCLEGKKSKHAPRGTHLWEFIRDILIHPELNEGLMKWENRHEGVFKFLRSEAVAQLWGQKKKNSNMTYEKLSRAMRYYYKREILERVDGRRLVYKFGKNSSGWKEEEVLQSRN
Method in brief: as §1

CRX = CRX (Homo sapiens, UniProt O43186 1-299); conditions: protein: recombinant; tags: N-terminal GST; dsDNA, one strand shown
Sequence of CRX (O43186 whole entry): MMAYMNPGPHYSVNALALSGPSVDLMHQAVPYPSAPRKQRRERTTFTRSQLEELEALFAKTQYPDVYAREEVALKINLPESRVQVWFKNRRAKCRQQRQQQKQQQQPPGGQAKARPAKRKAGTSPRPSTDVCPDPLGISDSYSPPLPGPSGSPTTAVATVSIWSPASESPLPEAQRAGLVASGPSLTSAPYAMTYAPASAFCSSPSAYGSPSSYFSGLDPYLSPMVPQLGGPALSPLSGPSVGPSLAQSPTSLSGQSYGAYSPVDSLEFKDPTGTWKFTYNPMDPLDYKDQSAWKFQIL
Method in brief: as §1

ETV1 = ETV1 (Homo sapiens, UniProt P50549 1-477); conditions: protein: recombinant; tags: N-terminal GST; dsDNA, one strand shown
Sequence of ETV1 (P50549 whole entry): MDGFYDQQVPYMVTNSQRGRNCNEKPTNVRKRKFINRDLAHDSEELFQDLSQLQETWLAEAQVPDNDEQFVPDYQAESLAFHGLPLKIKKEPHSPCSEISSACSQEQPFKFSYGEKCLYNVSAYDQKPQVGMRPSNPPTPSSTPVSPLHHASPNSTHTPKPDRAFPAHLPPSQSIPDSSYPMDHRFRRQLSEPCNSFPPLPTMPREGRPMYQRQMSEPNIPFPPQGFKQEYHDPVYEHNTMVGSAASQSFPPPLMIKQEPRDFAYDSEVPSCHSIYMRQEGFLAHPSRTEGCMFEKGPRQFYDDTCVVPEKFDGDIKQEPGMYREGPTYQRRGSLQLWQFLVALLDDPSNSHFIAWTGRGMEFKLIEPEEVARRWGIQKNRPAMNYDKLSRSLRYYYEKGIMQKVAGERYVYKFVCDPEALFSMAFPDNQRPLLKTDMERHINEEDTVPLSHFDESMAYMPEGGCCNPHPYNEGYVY
Method in brief: as §1

TTCACC
binding signal (FLI1): 1.35 fold enrichment (6-mer frequency, TF over GST control) | binding signal (ELK1): 1.39 fold enrichment (6-mer frequency, TF over GST control) | binding signal (GABPA): 1.34 fold enrichment (6-mer frequency, TF over GST control) | binding signal (ERG): 1.38 fold enrichment (6-mer frequency, TF over GST control) | binding signal (ELF1): 1.39 fold enrichment (6-mer frequency, TF over GST control) | binding signal (EHF): 1.19 fold enrichment (6-mer frequency, TF over GST control) | binding signal (SPI1): 1.4 fold enrichment (6-mer frequency, TF over GST control) | binding signal (SPIB): 1.28 fold enrichment (6-mer frequency, TF over GST control) | binding signal (ELK3): 1.32 fold enrichment (6-mer frequency, TF over GST control) | binding signal (FEV): 1.39 fold enrichment (6-mer frequency, TF over GST control) | binding signal (ETV5): 1.33 fold enrichment (6-mer frequency, TF over GST control) | binding signal (HSF1): 1.14 fold enrichment (6-mer frequency, TF over GST control) | binding signal (SPIC): 1.34 fold enrichment (6-mer frequency, TF over GST control) | binding signal (ELF4): 1.44 fold enrichment (6-mer frequency, TF over GST control) | binding signal (ELK4): 1.36 fold enrichment (6-mer frequency, TF over GST control) | binding signal (ETV2): 1.36 fold enrichment (6-mer frequency, TF over GST control) | binding signal (ELF3): 1.57 fold enrichment (6-mer frequency, TF over GST control) | binding signal (CRX): 1.17 fold enrichment (6-mer frequency, TF over GST control) | binding signal (ETV1): 1.4 fold enrichment (6-mer frequency, TF over GST control)
